Assay outcomes (PubChem BioAssay)
Hits are enriched below; roughly 7.5% of the tested compounds scored in any of these assays.
Luc counter: blocks Kinase-Glo luciferase, a counter-screen artifact; Q27757; Kinase-Glo luciferase, ATP luminescence, 8 min; Potency, µM (series often up to 38.3 µM), for the others: top-dose activity change, negative = inhibition, actives largely listed as inhibitors; 0.28% of 200,000 active; AID 1379; further: on the % scale 0 is the no-effect control and ±100 the full control effect; nearly all actives have a fitted effect of over 60% in size
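Substrate mix (final 50 mM imidazole pH 7.2, 50 mM KCl, 7 mM MgCl2, 10 uM ATP, 0.01% Tween 20, 0.05% BSA) plus pin-tool compound, then Kinase-Glo detection mix; 8 min ambient, luminescence read.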
ELG1 genotoxic: genotoxicity induction in ELG1-luciferase HEK293T cells | HEK293T ELG1-luciferase reporter, luminescence, 16 h | 1.3% of 330,000 active | Potency, µM (top dose mostly 46 µM), for the others: at the top dose activity change, positive = activation, most hits filed as activators | AID 504466; further: % of control where 0% means no effect; nearly all actives have a fitted effect of over 60% in size
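Cells (2,000/well) expressing the ELG1-luciferase fusion are dosed by pin tool and kept 16 hr at 37 °C, 5% CO2. Signal comes from ONE-Glo luciferase reagent after 30 min at room temperature.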
NPC1 promoter act: NPC1 promoter activation; Huh7 NPC1 promoter luciferase reporter, 24 h; Potency, µM (series often up to 9.22 µM), inactives show at the highest dose activation, actives largely listed as activators; 2.4% of 320,000 active; AID 485313; further: % of control where 0% means no effect; nearly all actives have a fitted effect of over 60% in size
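Huh7 cells stably carrying NPC1 promoter–luciferase, plated in Opti-MEM with 10% FBS for 2 h, were exposed to compound in DMSO for 24 h at 37 °C; luciferase reagent was added for 10 min and luminescence read.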
Rab9 promoter act: activators of Rab9 promoter; Potency, µM (titrated, usually from 9.22 µM), inactives show top-dose activation, negative = inhibition, actives largely listed as activators; 2.8% of 320,000 active; Huh7 Rab9 promoter-luciferase reporter, luminescence, 24 h; further: % of control where 0% means no effect; nearly all actives have a fitted effect of over 60% in size
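Huh7 reporter line, Rab9 promoter upstream of luciferase. Compound exposure 24 h at 37 °C in reduced-serum medium with 10% FBS. Read-out: luminescence.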
FLuc counter: counter-screen for miR-21 project: firefly luciferase inhibitors or activators | P08659 | 6.9% of 360,000 active | purified FLuc, Km substrates, luminescence inhibition | Potency, µM (top dose mostly 57.5 µM), without a hit: at the top dose activity change, negative = inhibition, actives largely listed as inhibitors | AID 588342;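 further: plate controls were vehicle for no effect and reference inhibitor for full effect; nearly all actives have a fitted effect of over 55% in size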
Target sequence (P08659 whole entry, looked up): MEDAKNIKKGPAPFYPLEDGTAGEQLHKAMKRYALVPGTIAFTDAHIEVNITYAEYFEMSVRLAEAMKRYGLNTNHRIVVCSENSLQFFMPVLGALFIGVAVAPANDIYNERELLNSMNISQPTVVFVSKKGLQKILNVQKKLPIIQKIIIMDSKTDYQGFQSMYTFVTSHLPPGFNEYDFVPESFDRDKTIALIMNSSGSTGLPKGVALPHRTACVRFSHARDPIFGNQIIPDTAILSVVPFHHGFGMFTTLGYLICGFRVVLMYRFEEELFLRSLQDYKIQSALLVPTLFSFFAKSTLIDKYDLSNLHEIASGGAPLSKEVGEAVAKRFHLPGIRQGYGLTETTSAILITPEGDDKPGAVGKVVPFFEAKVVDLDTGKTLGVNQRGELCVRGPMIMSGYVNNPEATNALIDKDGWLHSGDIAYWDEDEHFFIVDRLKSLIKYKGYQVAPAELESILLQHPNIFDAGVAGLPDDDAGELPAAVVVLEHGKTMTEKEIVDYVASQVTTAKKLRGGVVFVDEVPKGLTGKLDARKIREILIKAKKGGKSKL
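Purified P. pyralis luciferase (10nM final) with 10uM D-luciferin and 10uM ATP (Km levels) in 50mM Tris acetate pH 7.5, 10mM Mg acetate, 0.01% Tween-20, 0.05% BSA; qHTS 6-point titration, ~60 µM downward; luminescence read.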
SMN2 splice up: increases expression of the SMN2 splice variant; HEK293 SMN2-luciferase splicing reporter, luminescence, 30-36 h; Potency, µM (top dose mostly 46.1 µM), for inactives: at the top dose activity change, positive = activation, usual class: activators; 2.8% of 210,000 active; AID 1458; further: % of control where 0% means no effect; nearly all actives have a fitted effect of over 55% in size
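HEK293 cells carry an SMN2 […]–luciferase reporter in which exon 7 inclusion puts luciferase in frame. Cells were plated 10-12 h before compound addition, then incubated 30-36 h at 37C. ONE-Glo luminescence was read; sodium butyrate at 4.5 mM final served as control.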
Numbers without * were called inactive; ? = inconclusive; · = no result given; [ ] = dose if it differs, or a comment. The call rests on the fitted dose curve; in most records, active means well fitted curve in the direction sought with a large enough effect; inconclusive means small, poorly fitted or top-dose-only effect, or another doubt; inactive means no such curve, though single readings can be large; an effect the other way counts as inactive or inconclusive. Potency means the concentration at half of the fitted maximal effect.

SMILES	Luc counter	ELG1 genotoxic	NPC1 promoter act	Rab9 promoter act	FLuc counter	SMN2 splice up
CC(=O)Nc1ccc(S(=O)(=O)NC(C)C(=O)NCC(c2ccco2)N2CCCCC2)cc1 (configuration not stated)	·	1.7%	-0.4%	-4.5%	6.3%	·
N=C1C(c2nc3ccccc3[nH]2)=C(O)CN1c1ccc(CC(=O)O)cc1	-3.9%	0.0%	-4.0%	0.7%	-19.2%	-10.9%
O=C(Nc1cc(-c2nc3ccccc3s2)ccc1Cl)c1ccc2c(c1)OCO2	-3.2%	6.5%	-0.7%	1.0%	10.7µM*	8.1%
Cn1c(CNC(=O)CCNC(=O)c2cccc(Cl)c2)cc(=O)n(C)c1=O	·	1.2%	2.6%	-0.3%	-0.2%	·
Cn1ccnc1SCC(=O)Nc1cccc(Br)c1	·	·	·	·	-16.3%	-0.7%
O=C(Nc1ccc(NC(=S)NC(=O)c2ccco2)cc1)c1ccccc1	·	14.6%	-2.8%	13.1%	1.1%	·
CC(C)(C)c1ccc(C(=O)N/N=C/c2cccc(Cl)c2)cc1	-3.8%	-5.7%	?	?	4.78µM*	1.4%
CN(Cc1nc2ccccc2n1C)c1ccccc1	·	4.4%	-0.3%	5.2%	-12.9%	·
O=C(NC(=S)Nc1nc2ccccc2s1)c1cccs1	0.2%	?	?	3.55µM*	1.07µM*	2µM*
O=C(Nc1ccccc1C(F)(F)F)c1cc(-c2ccccc2O)on1	0.1%	16.5%	?	3.98µM*	-20.8%	?
COC(=O)c1ccc(C(NC(=O)c2cccnc2)NC(=O)c2cccnc2)cc1	-0.2%	18.1%	-2.0%	1.7%	-18.0%	10.9%
COc1cc(-c2nnc(SCCOc3cc(C)cc(C)c3)o2)cc(OC)c1OC	·	·	·	·	15.1µM*	·
COc1ccccc1C(=O)COC(=O)/C=C/c1ccccc1	·	20.2%	25.8%	26.1%	13.5µM*	·
CCOC(=O)C1CCN(C(=O)/C=C/c2ccc3c(c2)OCO3)CC1	·	?	0.447µM*	0.794µM*	15.1µM*	·
CCN1CCc2nc(NC(=O)c3ccccc3)sc2C1	-6.1%	·	·	·	7.57µM*	9.7%
O=C(Nc1ccccc1C(=O)Nc1nncs1)c1ccccc1	·	-8.5%	-3.0%	-2.1%	21.3µM*	·
O=[N+]([O-])c1ccc(NCc2ccccc2)nc1	1.4%	?	28.4%	24.2%	21.3µM*	?
Cc1cc(C(=O)COc2ccc(F)cc2Br)c(C)n1C	0.9%	8.5%	14.0%	28.0%	21.3µM*	13.2%
COc1ccccc1NC(=O)N1CCCC1C(=O)NCc1ccccc1F (configuration not stated)	-4.7%	13.1%	0.8%	-7.6%	-2.2%	6.31µM*
COc1ccc(C(CNC(=O)c2oc3ccc(OC)cc3c2C)N2CCCC2)cc1 (configuration not stated)	·	-0.4%	-2.4%	-13.5%	-7.7%	·
CCOC(=O)C1(Cc2ccccc2)CCCN(C(=O)C=C(C)C)C1 (configuration not stated)	·	?	?	3.55µM*	16.9µM*	·
O=C(O)C1CC=CCC1C(=O)Nc1cccnc1 (configuration not stated)	-1.9%	1.6%	0.0%	-3.0%	6.9%	·
CCOc1cccc(C(=O)Nc2ccc(S(=O)(=O)Nc3cc(C)on3)cc2)c1	·	6.3%	0.8%	-1.2%	?	·
COC(=O)c1ccc(NC(c2ccc(Cl)cc2)P(=O)(OC)OC)cc1 (configuration not stated)	1.4%	3.7%	-2.0%	-1.4%	26.9µM*	-4.7%
Cc1sc(NC(=O)CCCC(=O)O)c(C(N)=O)c1-c1ccccc1	2.9%	?	16.0%	3.8%	0.757µM*	-0.9%
Cc1nc(-c2cccc(NC(=O)c3cc4cc(Br)ccc4oc3=O)c2)cs1	-5.2%	1.1%	-2.7%	1.0%	-7.4%	-1.6%
COC(=O)[C@@]1(Cc2ccc(OC)cc2)[C@H]2c3cc(C(=O)N(C)C)n(Cc4ccc(C(F)(F)F)nc4)c3C[C@H]2CN1C(=O)c1ccccc1	-3.3%	·	·	·	·	-10.8%
COc1cccc(NC(=O)CSc2nc3ccccc3c(=O)n2C)c1	·	-6.9%	-4.4%	-12.7%	2.2%	·
